From PubChem BioAssay (NCI) come the findings set out here.

Each structure is given as a SMILES string. This is part of a sample that, as a whole, favours compounds with a hit. Of some 83,000 tested, about 20% had one in any assay.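 Cell lines were cultured in 96-well plates, exposed to a single compound concentration, and assessed for percent growth 48 hours later.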 Unmarked numbers belong to inactive results. Calls of active or inactive are those of the source. Rule for the calls: active = growth percent below 10; inactive = the rest.

Test systems include HCT-15 colon; HT29 colon; SNB-75 CNS; SNB-19 CNS; U251 CNS; PC-3 prostate; SK-MEL-5 melanoma; UACC-62 melanoma; LOX IMVI melanoma; SK-MEL-28 melanoma; SK-MEL-2 melanoma; EKVX NSCLC; SN12C renal; UO-31 renal; TK-10 renal; ACHN renal; CAKI-1 renal; A498 renal; CCRF-CEM leukemia; MOLT-4 leukemia.
Holding throughout (assay): NCI-60 one-dose screen, 48 h (100 = growth as untreated, 0 = no growth, -100 = all killed)
Holding throughout (settings): 10 µM

For `CN1CCN(Cc2ccc(C(=O)Nc3cccc(Nc4ccc5cc(O)ccc5n4)c3)cc2C(F)(F)F)CC1`, the growth in the assay on HCT-15 colon was -81% (active); in the assay on HT29 colon, -49.4% (active); in the assay on SNB-75 CNS it was -11.4% (active); with SNB-19 CNS it was -54% (active); in the assay on U251 CNS, -65% (active); in the assay on PC-3 prostate, -22.9% (active). Besides, the growth in the assay with SK-MEL-5 melanoma was -99.7% (active); in the assay with UACC-62 melanoma, -90.1% (active); in the assay with LOX IMVI melanoma it was -93.5% (active); with SK-MEL-28 melanoma it was -91.9% (active); with SK-MEL-2 melanoma, -95% (active); in the assay with EKVX NSCLC it was -40.7% (active). The growth in the assay on SN12C renal was -64% (active); in the assay on UO-31 renal it was -36.8% (active); in the assay on TK-10 renal, 24%; in the assay on ACHN renal, -56.8% (active); in the assay with CAKI-1 renal, -28% (active); with A498 renal, 148%. Also, the values for the growth in the assay with CCRF-CEM leukemia and with MOLT-4 leukemia were -37.1% (active) and -41.1% (active), respectively.
Turning to `Cc1cc(C)nc(/N=C(\N)Nc2ccc(S(=O)(=O)Nc3nc(C)cc(C)n3)cc2)n1`, the growth is 104% in the assay on HCT-15 colon; 116% in the assay with HT29 colon; 78% in the assay on SNB-75 CNS; 102% with SNB-19 CNS; 106% with U251 CNS; 105% in the assay on PC-3 prostate. Further, the growth with SK-MEL-5 melanoma was 102%; in the assay with UACC-62 melanoma, 100%; with LOX IMVI melanoma, 98.6%; with SK-MEL-28 melanoma, 106%; with SK-MEL-2 melanoma, 107%; with EKVX NSCLC, 104%. For the same molecule, the growth was 111% with SN12C renal; 85% in the assay with UO-31 renal; 105% with TK-10 renal; 115% in the assay with ACHN renal; 100% in the assay on CAKI-1 renal; 112% in the assay on A498 renal. Moreover, the growth in the assay with CCRF-CEM leukemia is 96.2%; in the assay on MOLT-4 leukemia, 104%.
Turning to `Cc1ccn2c(C(=O)c3ccc(Br)cc3)cc(-c3cc(-c4ccc(N(C)C)cc4)c(C#N)c(N)n3)c2c1`, the growth in the assay on HCT-15 colon was 39.7%; with HT29 colon it was 34.6%; with SNB-75 CNS, 118%; with SNB-19 CNS, 67.8%; in the assay with U251 CNS it was 19.9%; in the assay on PC-3 prostate it was 64.4%. Besides, the growth was 53.1% with SK-MEL-5 melanoma; 76.7% in the assay on UACC-62 melanoma; 30.7% in the assay on LOX IMVI melanoma; 51.1% with SK-MEL-28 melanoma; 81.1% with SK-MEL-2 melanoma; 68.2% with EKVX NSCLC. The growth in the assay on SN12C renal is 76.5%; with UO-31 renal, 63.3%; with TK-10 renal, 98.9%; in the assay on ACHN renal, 71.5%; in the assay on CAKI-1 renal, 67.2%; with A498 renal it was 91.9%. Besides, the growth in the assay on CCRF-CEM leukemia is 94.3%; in the assay with MOLT-4 leukemia, 94%.
As for `CC(=O)Oc1ccccc1C(=O)Oc1ccc(C(=O)/C=C/c2ccncc2)cc1`, the growth in the assay with HCT-15 colon is -4.84% (active); in the assay on HT29 colon, 22%; with SNB-75 CNS, 102%; in the assay with SNB-19 CNS it was 47.2%; in the assay on U251 CNS, 14.7%; in the assay with PC-3 prostate it was 54.7%. The growth in the assay on SK-MEL-5 melanoma is 71.2%; with UACC-62 melanoma it was 50.6%; with LOX IMVI melanoma, -44.2% (active); in the assay on SK-MEL-28 melanoma it was 68.8%; with SK-MEL-2 melanoma, 108%; with EKVX NSCLC, 80.6%. Further, the growth with SN12C renal was 18.6%; in the assay with UO-31 renal, 38.7%; with TK-10 renal, 91.6%; in the assay with ACHN renal, 56%; in the assay with CAKI-1 renal, 59.7%; in the assay on A498 renal, 84%. The growth is 43.6% in the assay with CCRF-CEM leukemia and 40.1% with MOLT-4 leukemia.
Regarding `O=C(CNc1nc(-c2ccccc2)cs1)Nc1ccc(Cl)cc1[N+](=O)[O-]`, the growth in the assay with HCT-15 colon is -78.5% (active); with HT29 colon, -14.8% (active); in the assay with SNB-75 CNS it was -19.2% (active); in the assay on SNB-19 CNS, 5.15% (active); with U251 CNS it was -52.1% (active); in the assay with PC-3 prostate, 10.5%. The growth in the assay on SK-MEL-5 melanoma was -100% (active); with UACC-62 melanoma, -70.5% (active); with LOX IMVI melanoma, -97.2% (active); in the assay on SK-MEL-28 melanoma it was -69.4% (active); in the assay on SK-MEL-2 melanoma it was -50.1% (active); with EKVX NSCLC, -8.05% (active). Besides, the growth in the assay on SN12C renal is -28.7% (active); in the assay with UO-31 renal, -56.4% (active); with TK-10 renal, 0.433% (active); in the assay with ACHN renal, -60.6% (active); in the assay on CAKI-1 renal it was 2.07% (active); in the assay with A498 renal, 14.8%. The growth in the assay on CCRF-CEM leukemia is 11.1%; with MOLT-4 leukemia, 3.2% (active).
`COc1ccc(NC(=O)Cn2c(/C=C/c3ccc(N(C)C)cc3)nc3ccccc3c2=O)cc1`: the growth with HCT-15 colon is 57%; with HT29 colon, 44.7%; in the assay with SNB-75 CNS, 84.1%; in the assay with SNB-19 CNS, 70.7%; in the assay on U251 CNS, 23%; in the assay on PC-3 prostate it was 64.5%. Further, the growth is 30.7% in the assay on SK-MEL-5 melanoma; 40.9% in the assay with UACC-62 melanoma; 13.8% in the assay with LOX IMVI melanoma; 45.6% in the assay with SK-MEL-28 melanoma; 76.4% in the assay on SK-MEL-2 melanoma; 71.2% with EKVX NSCLC. Also, the growth in the assay with SN12C renal is 24%; in the assay with UO-31 renal, 2.65% (active); in the assay on TK-10 renal it was 62.8%; with ACHN renal, -2.17% (active); in the assay with CAKI-1 renal, 18.9%; in the assay on A498 renal it was 56.5%. The growth with CCRF-CEM leukemia was 90.9%; in the assay on MOLT-4 leukemia, 85.3%.
In the case of `O=c1[nH]c2ccc(Cl)cc2cc1CSc1ccc(Nc2nccc(-c3ccc4ccccc4c3)n2)cc1`, the growth is 12.6% in the assay with HCT-15 colon; 75.1% with HT29 colon; 107% with SNB-75 CNS; 71.8% with SNB-19 CNS; 45.7% in the assay on U251 CNS; 62.4% with PC-3 prostate. The growth is 98.4% with SK-MEL-5 melanoma; 106% with UACC-62 melanoma; 60.4% in the assay on LOX IMVI melanoma; 90.8% in the assay with SK-MEL-28 melanoma; 97.2% with SK-MEL-2 melanoma; 83.6% with EKVX NSCLC. Also, the growth is 62.6% in the assay with SN12C renal; 96.2% in the assay on UO-31 renal; 79.8% in the assay with TK-10 renal; 100% in the assay on ACHN renal; 97.1% in the assay on CAKI-1 renal; 119% in the assay with A498 renal. Also, the growth is 80% with CCRF-CEM leukemia and 80.5% in the assay on MOLT-4 leukemia.
As to `CCCCOc1ccc(Nc2nc3ccccc3nc2Nc2ccc(OCCCC)cc2)cc1`, the growth was 64.4% in the assay with HCT-15 colon; 73.7% with HT29 colon; 89.5% with SNB-75 CNS; 84.1% with SNB-19 CNS; 67.3% in the assay with U251 CNS; 59.7% with PC-3 prostate. Further, the growth was 96.3% with SK-MEL-5 melanoma; 90.6% in the assay on UACC-62 melanoma; 102% in the assay with LOX IMVI melanoma; 109% with SK-MEL-28 melanoma; 99.5% in the assay on SK-MEL-2 melanoma; 82.2% in the assay with EKVX NSCLC. The growth is 95.9% in the assay with SN12C renal; 85.3% with UO-31 renal; 91.9% with TK-10 renal; 97.7% in the assay on ACHN renal; 91.8% with CAKI-1 renal; 105% with A498 renal. The growth was 69.1% in the assay with CCRF-CEM leukemia and 68.3% with MOLT-4 leukemia.
